Compound activity: PubChem, Johns Hopkins Ion Channel Center
KCNQ2 inh – blocks the rat KCNQ2 potassium channel. hit rate 1.1% among 310,000. B-score at 10 µM. O88943. CHO-K1 KCNQ2, FluxOR thallium flux, 20 min; active compounds read low;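 active means fluorescence ratio B-score at most minus 3 library SDs, with starting brightness B-score within 2 library SDs, cut at about -5.5 in these data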
KCNQ2 enhance – potentiators of rat KCNQ2 potassium channel; CHO-K1 KCNQ2, FluxOR thallium flux fluorescence; active compounds read high; B-score at 10 µM; hit rate 0.54% among 310,000;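 active means fluorescence ratio B-score at least 3 SD of library B-scores, with initial fluorescence B-score within 3 of them, cut at about 5.3 in these data; same plate scores as AID 2156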;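 further: B-score of peak minus minimum over baseline fluorescence ratio after K+ and Tl+ stimulus; positive B-score means potentiation of KCNQ2 with more thallium influx and brighter signal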
Kir21 conf inh – confirmation of mouse Kir2.1 potassium channel inhibitors; shares compounds with KCNQ2 enhance; Kir2.1-expressing cells, FluxOR thallium flux fluorescence; active compounds read low; hit rate 41% among 2,300; Tl flux remaining, % of negative control (active compounds read low), % at 10 µM; AID 2032;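 active means Primary-screen hit whose thallium flux fell at least 3 control SD below untreated wells in both duplicates, with normal baseline fluorescence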;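 further: 0% = blank wells without stimulus and 100% = stimulated no-compound controls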
Target sequence (P35561 whole entry, looked up): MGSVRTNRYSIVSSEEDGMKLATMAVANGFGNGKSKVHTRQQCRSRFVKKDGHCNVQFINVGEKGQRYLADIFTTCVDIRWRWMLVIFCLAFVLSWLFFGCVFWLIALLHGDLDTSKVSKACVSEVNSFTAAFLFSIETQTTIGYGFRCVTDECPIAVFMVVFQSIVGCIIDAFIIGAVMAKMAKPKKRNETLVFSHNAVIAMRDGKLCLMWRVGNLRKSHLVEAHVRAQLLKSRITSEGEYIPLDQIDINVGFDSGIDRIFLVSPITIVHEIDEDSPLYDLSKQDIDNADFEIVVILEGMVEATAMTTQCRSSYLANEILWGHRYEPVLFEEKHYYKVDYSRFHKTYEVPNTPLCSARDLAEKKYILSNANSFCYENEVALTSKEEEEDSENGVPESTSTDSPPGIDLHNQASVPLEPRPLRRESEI
HEK293 Tl flux – alters thallium flux in parental HEK293 cells, Kir2.1 counter-screen; hit rate 19% among 2,300; FluxOR thallium flux fluorescence; 0% = unstimulated blank wells; shares compounds with KCNQ2 enhance; FluxOR signal as % of negative control (100 = no effect), % at 10 µM;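 active means dye signal at least 3 control SD above or below untreated wells in both duplicates, raw fluorescence within 3, either direction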;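 further: percent is based on the flux ratio of peak minus minimum fluorescence over baseline F0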
CHO-K1 Tl ctr – parental CHO-K1 activity in KCNQ2 potentiator counter-screen; shares compounds with KCNQ2 enhance; parental CHO-K1 cells, FluxOR thallium flux fluorescence; zero = vehicle mean+3SD, 100% = vehicle-minus-blank window; activity increase over 3SD of controls, % at 10 µM; hit rate 43% among 1,200; AID 2282;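 active means signal rise of at least 3 SD above the untreated control mean, in both duplicate wells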;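 further: counter screen of KCNQ2 potentiator hits so any rise reflects channel-independent effects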
KCNQ1 pot spec – tests whether KCNQ2 potentiators also act on human KCNQ1; shares compounds with KCNQ2 enhance; CHO KCNQ1 stable, FluxOR thallium flux fluorescence; beyond 3SD, as % of vehicle-control signal; activation over 3SD threshold, % at 10 µM; hit rate 28% among 1,200; AID 2283;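 active means fluorescence ratio rise of at least 3 SD of vehicle wells above their mean, in both replicate wells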;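 further: 0% = vehicle mean plus 3 SD and 100% = vehicle minus unstimulated blank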
KCNQ2 pot conf – confirmation of rat KCNQ2 potassium channel potentiators | hit rate 68% among 1,200 | shares compounds with KCNQ2 enhance | CHO-KCNQ2 cells, FluxOR thallium flux fluorescence | potentiation, less the hit threshold, % at 10 µM | AID 2287;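 active means fluorescence ratio rising 3 SD or more over the vehicle control mean in both replicates, plus primary screen hit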;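 further: peak minus minimum thallium fluorescence divided by baseline after K/Tl stimulus; 0% = vehicle mean plus 3 SD and 100% = vehicle minus unstimulated blank difference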
Kir21 spec – mouse Kir2.1 off-target activity of KCNQ2 potentiators; hit rate 2% among 1,200; AID 2345; HEK293 Kir2.1, FluxOR thallium flux fluorescence; shares compounds with KCNQ2 enhance; activity over 3SD threshold, % at 10 µM;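 active means fluorescence ratio rise of at least 3 SD above the vehicle-control mean, seen in both replicates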;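 further: 0% = vehicle mean plus 3 SD and 100% = vehicle minus no-stimulus blank window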
KCNQ2 W236L pot – potentiates the retigabine-insensitive rat KCNQ2 W236L mutant channel. current increase over 3SD of negative controls (%), active compounds read high, % at 25 µM. shares compounds with KCNQ2 enhance. hit rate 10% among 940. CHO KCNQ2-W236L, automated patch clamp current;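 active means current increase at least 3 SD of the untreated controls above them in both duplicate recordings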
* hit, by the source's call; i = inactive; . = no result given. In the library only some 1.6% were active in any assay of this set; here they are far more common.

SMILES	KCNQ2 inh	KCNQ2 enhance	Kir21 conf inh	HEK293 Tl flux	others
Cc1ccc(O)c(/C=N/NC(=O)Cc2ccc(Cl)cc2)c1	i	5.3*	i	i	CHO-K1 Tl ctr=-7;KCNQ1 pot spec=43*;KCNQ2 pot conf=-5;Kir21 spec=-21
COc1ccc(S(=O)(=O)N2CCOC2CNC(=O)C(=O)NCc2ccc(F)cc2)cc1OC (stereo unspecified)	i	.	.	.
COC(=O)CSc1nc(C2CC2)cc(C(F)(F)F)c1C#N	i	0.01	.	.
CC(OC(=O)Cc1n[nH]c(=O)c2ccccc12)C(=O)Nc1ccc(F)cc1Cl (stereo unspecified)	i	1.1	.	.
O=C(COc1coc(CN2CCN(c3ccc(F)cc3)CC2)cc1=O)NCC1CCCO1 (stereo unspecified)	i	.	.	.
O=C(NCCN1CCOCC1)c1cnn2c(-c3ccccc3)cc(-c3ccccc3)nc12	i	.	.	.
O=C(CCN1CCC(c2ccccc2)C1)c1ccccc1 (stereo unspecified)	i	.	.	.
Cc1cccc(OCC(=O)NC(=S)Nc2ccccc2N2CCOCC2)c1C	i	.	.	.
COc1ccccc1OCCCCOc1ccccc1C(C)=O	i	0.77	.	.
CCn1ccnc1CN(C)Cc1cn(-c2ccc(C)cc2)nc1-c1ccc(F)cc1	i	.	.	.
COc1ccc(Nc2nc(N3CCN(S(C)(=O)=O)CC3)nc3ccccc23)c(OC)c1	i	.	.	.
CCCCc1nc(SCC(=O)N2CCCCC2)c2c(=O)n(C)c(=O)n(C)c2n1	i	26*	i	i	CHO-K1 Tl ctr=-16;KCNQ1 pot spec=-25;KCNQ2 pot conf=100*;Kir21 spec=-43;KCNQ2 W236L pot=i
O=c1c2cc(Cl)ccc2nc(-c2ccc([N+](=O)[O-])cc2)n1O	i	9.7*	i	308%*	CHO-K1 Tl ctr=-9;KCNQ1 pot spec=-18;KCNQ2 pot conf=42*;Kir21 spec=-25;KCNQ2 W236L pot=i
COc1cc2[nH]c(=O)n(CCCCCC(=O)N3CC=C(c4ccccc4)CC3)c(=O)c2cc1OC	i	.	.	.
COc1cccc(CNCCc2c[nH]c3ccccc23)c1OCc1ccc(F)cc1	-8*	-8	i	i
CCOC(=O)C(=CNc1ccc(NC2=NCC(C)(C)S2)cc1)C(=O)OCC	i	.	58%*	i
NC(=O)CSc1nnc(COc2cccc3ccccc23)o1	i	1.1	.	.
O=C(COc1c(F)c(F)c(C(F)(F)F)c(F)c1F)Nc1ccc(N2CCOCC2)c(Cl)c1	i	0.01	.	.
Fc1ccccc1OCC1CCCN(Cc2nc(CC3CC3)no2)C1 (stereo unspecified)	i	.	.	.
COc1cc(Br)cc(/C=N/NC(=O)Cc2ccccc2)c1O	i	5.3*	i	72%*	CHO-K1 Tl ctr=-10;KCNQ1 pot spec=-18;KCNQ2 pot conf=8.0*;Kir21 spec=-36;KCNQ2 W236L pot=i
O=C(NC(C(=O)N/N=C/c1ccccn1)c1n[nH]c(=O)c2ccccc12)c1ccccc1 (stereo unspecified)	i	.	.	.
COc1ccc(C)cc1NC(=O)C(Sc1nnnn1C)c1ccccc1 (stereo unspecified)	i	.	.	.
CCOc1cccc(CNCCO)c1OCc1ccc(Cl)cc1Cl	i	1	.	.
O=C(CCS(=O)(=O)c1ccccc1)NC1CCCCC1	i	0.47	.	.
C=CCn1c(SCc2c(C)noc2C)nc2cc(C(=O)O)ccc2c1=O	i	0.07	.	.
SMILES	KCNQ2 inh	KCNQ2 enhance	Kir21 conf inh	HEK293 Tl flux	others
Cc1ccc(C(O)(CNCc2ccccc2)c2ccccc2)cc1 (stereo unspecified)	i	.	46%*	i
S=c1nc[nH]c2c1cnn2-c1ccccc1	i	10*	i	162%*	CHO-K1 Tl ctr=32*;KCNQ1 pot spec=-9;KCNQ2 pot conf=2.7*;Kir21 spec=-37;KCNQ2 W236L pot=i
CC(=O)N1CCc2cc(S(=O)(=O)CCC(=O)NCCc3ccccc3)ccc21	i	1.8	.	.
C=C(C)C(=O)OC1(C(F)(F)F)Oc2cc(C)ccc2NC1=O (stereo unspecified)	i	.	.	.
COc1ccccc1S(=O)Cc1ccc(C(=O)NCCc2ccc(Cl)cc2)o1 (stereo unspecified)	i	.	.	.
Cc1ccc(NC(=O)CSC(N)=O)cc1Cl	i	5.3	i	i	CHO-K1 Tl ctr=-24;KCNQ1 pot spec=-22;KCNQ2 pot conf=3.0*;Kir21 spec=-42;KCNQ2 W236L pot=i
COc1cc(C(=O)Nn2cnnc2)ccc1OC(F)F	i	0.5	.	.
Cc1ccccc1NC1=NC(=S)N(c2ccccc2)C12CCOC(C)(C)C2 (stereo unspecified)	i	0.22	.	.
O=C(NC(=S)Nc1ccccc1Cl)c1ccco1	i	11*	i	154%*	CHO-K1 Tl ctr=-15;KCNQ1 pot spec=-17;KCNQ2 pot conf=4.7*;Kir21 spec=-30;KCNQ2 W236L pot=i
CCOC(=O)c1cc2c(=O)n3ccccc3nc2n(CCCOC)c1=NC(=O)C(C)(C)C	i	1.1	.	.
N/C(=N\OC(=O)CC1CCCCC1)c1cccc(Br)c1	i	7.8*	i	i	CHO-K1 Tl ctr=-13;KCNQ1 pot spec=9.5*;KCNQ2 pot conf=21*;Kir21 spec=-43;KCNQ2 W236L pot=i
CN(CCC#N)C(=O)COC(=O)c1ccc(Cl)c(S(=O)(=O)N(C)c2ccccc2)c1	i	1.9	.	.
CCc1ccc(CN(C)C(C)C(=O)NCc2ccccc2)cc1 (stereo unspecified)	i	.	.	.
Cc1cc(CNC(=O)c2cccc(OC3CCN(S(=O)(=O)N(C)C)CC3)c2)on1	i	0.01	.	.
CC(C)CCC(CCNCc1ccccn1)c1ccc(Cl)cc1 (stereo unspecified)	i	0.09	36%*	i
CCN(CC)CCCN(C(=O)c1ccco1)c1nc(-c2ccc(Cl)cc2)cs1	i	.	51%*	i
O=C(CCc1nnc2n(Cc3ccc(F)cc3)c(=O)c3ccccc3n12)N1CCN(c2ccccn2)CC1	i	.	.	.
Cc1ccc(NC(=O)c2nc(S(=O)(=O)Cc3ccccc3)ncc2Cl)cc1	i	0.15	.	.
CC(c1ccncn1)N(C)C(=O)c1ccc2oc(Cc3ccccc3)nc2c1 (stereo unspecified)	i	0.39	.	.
COc1ccc2c(c1)CC(N1CCN(C)CC1)c1cc(OC)ccc1S2 (stereo unspecified)	i	.	.	.
Cc1ccc(SCC(=O)Nc2nnc(-c3ccco3)o2)cc1	i	5.6*	.	.	CHO-K1 Tl ctr=-2;KCNQ1 pot spec=-16;KCNQ2 pot conf=-20;Kir21 spec=-43
O=C(Oc1ccccc1)c1cc2ccccc2oc1=O	i	.	.	.
S=c1nc[nH]c2c1sc1nc(N3CCOCC3)c3c(c12)CCCC3	i	12*	i	270%*	CHO-K1 Tl ctr=36*;KCNQ1 pot spec=-19;KCNQ2 pot conf=60*;Kir21 spec=-10;KCNQ2 W236L pot=i
O=C(CC1CC2CCC1C2)NCCc1ccc(Cl)cc1 (stereo unspecified)	i	5.9*	.	.	CHO-K1 Tl ctr=0;KCNQ1 pot spec=-17;KCNQ2 pot conf=0.8*;Kir21 spec=-75;KCNQ2 W236L pot=i
C/C(N)=C(/C#N)C(=O)CSc1nc2ccccc2c(=O)n1Cc1ccc(F)cc1	i	5.5*	i	167%*	CHO-K1 Tl ctr=-8;KCNQ1 pot spec=16*;KCNQ2 pot conf=3.4*;Kir21 spec=-37;KCNQ2 W236L pot=i
COc1ccc(C(=O)COC(=O)CN2C(=O)C3C4CCC(C4)C3C2=O)cc1 (stereo unspecified)	i	.	.	.
COC(=O)c1ccccc1NC(=O)c1nc(S(=O)(=O)Cc2ccccc2)ncc1Cl	i	.	.	.
